Measurements: PubChem BioAssay (EPA / NIEHS)
Where “and” joins values, the source holds several entries; their conditions need not be identical. Identical values can stand only once. Some compounds were tested as several samples or in several runs, with calls that do not always agree. Calls of active or inactive are those of the source. The calls were made as follows: active = hit-call score of the fitted dose curve at least 0.9, where 1 is the maximum; inactive = score below 0.9.

Columns and labels:
Conditions in all cases: primary human HUVEC with PBMC; actives raise or lower the signal
[1] = read-out: Monocyte Chemoattractant Protein-1 (MCP1), CCL2 (gene 6347); experiment: BSK_LPS_MCP1: BioMAP Diversity Plus: LPS Assay for Monocyte Chemoattractant Protein-1 (MCP1) Biomarker Activity (AID 2283081);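 as to AC50: secreted MCP-1 protein quantified by ELISA in culture supernatant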
Method in brief: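 LPS-stimulated HUVEC/PBMC co-culture; chemical, 24 h; MCP-1 by ELISA; bidirectional fit vs DMSO; cytotoxicity via SRB (0.1% stain, 10% TCA fix, 560 nm) in parallel wells.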

[2] = BSK_LPS_PGE2: BioMAP Diversity Plus: LPS Assay for Prostaglandin E2 (PGE2) Biomarker Activity (AID 2283082);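 as to AC50: secreted prostaglandin E2 measured by ELISA in LPS-stimulated co-culture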
Method in brief: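 Primary human endothelial cells and blood mononuclear cells, co-cultured with LPS, receive test chemical; PGE2 ELISA follows at 24 h, with SRB-stained parallel cultures flagging cytotoxicity.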

[3] = read-out: Macrophage colony-stimulating factor (MCSF), CSF1 (gene 1435); experiment: BSK_LPS_MCSF: BioMAP Diversity Plus: LPS Assay for Macrophage colony-stimulating factor (MCSF) Biomarker Activity (AID 2283083)
Method in brief: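 Compound is added to a human vascular primary co-culture of umbilical vein endothelium and blood mononuclear cells. After 24 h, M-CSF is quantified by ELISA. Signal changes are fitted in both directions against DMSO.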

[4] = read-out: Tissue Factor, F3 (gene 2152); experiment: BSK_LPS_TissueFactor: BioMAP Diversity Plus: LPS Assay for Tissue Factor Biomarker Activity (AID 2283084)
Method in brief: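 In this co-culture system of umbilical vein endothelium with PBMC, stimulated with LPS, cell-surface CD142 is detected by ELISA at 24 h. Endpoint values derive from bidirectional fitting, DMSO serving as baseline.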

[5] = read-out: Tumor necrosis factor (Homo sapiens) (UniProt P01375); experiment: BSK_LPS_TNFa: BioMAP Diversity Plus: LPS Assay for Tumour Necrosis Factor alpha (TNFa) Biomarker Activity (AID 2283085);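 as to AC50: TNFa protein level quantified by ELISA in the co-culture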
Method in brief: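 ELISA-based TNFa endpoint in a human endothelial–PBMC co-culture sampled 24 h post-exposure. Curves were fitted in both directions using DMSO as baseline of activity.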

[6] = read-out: Vascular cell adhesion molecule 1 (VCAM1), VCAM1 (gene 7412); experiment: BSK_LPS_VCAM1: BioMAP Diversity Plus: LPS Assay for Vascular cell adhesion molecule 1 (VCAM1) Biomarker Activity (AID 2283086)
Method in brief: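 Measured by ELISA: VCAM-1 in LPS-activated HUVEC/PBMC co-cultures 24 h after treatment. Values reflect bidirectional fitting with DMSO as baseline.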

CD38, CD38 (gene 952) = experiment: BSK_SAg_CD38: BioMAP Diversity Plus: SAg Assay for CD38 Biomarker Activity (AID 2283087)
Method in brief: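 Measures CD38 on a human endothelial/PBMC co-culture driven by SEB and TSST-1, 24 h after compound exposure, using ELISA with fluorescence detection; DMSO defines baseline for bidirectional curve fitting.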

CD40, CD40 (gene 958) = experiment: BSK_SAg_CD40: BioMAP Diversity Plus: SAg Assay for CD40 Biomarker Activity (AID 2283088)
Method in brief: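 Fluorescence ELISA read-out of CD40 from umbilical vein endothelium plus peripheral blood mononuclear cells, sampled 24 h after dosing. Values come from bidirectional curve fitting with DMSO as baseline.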

CD69, CD69 (gene 969) = experiment: BSK_SAg_CD69: BioMAP Diversity Plus: SAg Assay for CD69 Biomarker Activity (AID 2283089);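 as to AC50: cell surface CD69 protein quantified by ELISA with fluorescence detection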
Method in brief: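 Primary human vascular co-culture (umbilical vein endothelium with peripheral blood mononuclear cells) exposed to test chemical for 24 h. CD69 levels quantified by fluorescence ELISA; DMSO served as negative control for bidirectional fitting.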

[7] = read-out: Interleukin-1 alpha (IL1a), IL1A (gene 3552); experiment: BSK_LPS_IL1a: BioMAP Diversity Plus: LPS Assay for Interleukin-1 alpha (IL1a) Biomarker Activity (AID 2283080)
Method in brief: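 Measured: IL-1 alpha via ELISA at 24 h in LPS-activated human umbilical vein endothelium–PBMC co-culture. Baseline: DMSO, bidirectional fitting.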

Measured: AC50

Tumor necrosis factor (Homo sapiens), sequence (P01375 whole entry, looked up): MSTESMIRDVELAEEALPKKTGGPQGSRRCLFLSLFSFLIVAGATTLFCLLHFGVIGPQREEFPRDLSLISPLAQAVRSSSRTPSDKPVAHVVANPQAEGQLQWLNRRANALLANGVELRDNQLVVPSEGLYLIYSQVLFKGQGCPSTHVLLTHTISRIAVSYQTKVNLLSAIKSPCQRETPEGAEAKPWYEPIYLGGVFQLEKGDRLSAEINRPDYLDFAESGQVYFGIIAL

CCCCCCCCC(CO)CCCCCC (stereo not given)
not listed: [7]
inactive: all other assays above

Nc1nc(N)nc(-c2ccccc2)n1
inactive: all assays above

O=C1CCCCCCCCCCC1
inactive: all assays above

O=C1CCCCCCCCCCCN1
active: [5] 11.9 µM
not listed: [7]
inactive: all other assays above

C=C(C)C(=O)OCCCCCCCCCCCC
active: [5] 32.6 µM
inactive: all other assays above

Oc1ccccc1Cc1ccccc1O
active: [2] 2.47 µM and 1.8 µM
inactive: all other assays above

Nc1cccc(N)n1
inactive: all assays above

c1ccc2sc(SSN3CCOCC3)nc2c1
active: [3] 12.2 µM | CD38, CD38 (gene 952) 20 µM
not listed: [7]
inactive: all other assays above

O=C(O)C(F)(F)C(F)(F)C(F)(F)C(F)(F)C(=O)O
not listed: [7]
inactive: all other assays above

CC1=CC=C(C(C)C)CC1
inactive: all assays above

C=CCCCCCCCCC=O
inactive: all assays above

CCCCCCC=O
inactive: all assays above

CCc1cccc(C)c1N(C(=O)CS(=O)(=O)O)C(C)COC (stereo not given)
inactive: all assays above

CCCCCCOC(=O)CCCCC(=O)OCCCCCC
inactive: all assays above

CC(C)[N+](C)(CCOC(=O)C1c2ccccc2Oc2ccccc21)C(C)C
inactive: all assays above

Oc1c(Cl)cc(Cl)c(Cl)c1Cl
inactive: [7] | [2] | [5]
active: [1] 31.5 µM | [3] 26 µM | [4] 20 µM | [6] 20 µM | CD38, CD38 (gene 952) 20 µM | CD40, CD40 (gene 958) 20 µM | CD69, CD69 (gene 969) 27.8 µM

COC(OC)(C(=O)c1ccccc1)c1ccccc1
active: [7] 0.0387 µM
inactive: all other assays above

CCCC(C)C(=O)OCC (stereo not given)
not listed: [7]
inactive: all other assays above

C[N+](C)(C)CCCNS(=O)(=O)C(F)(F)C(F)(F)C(F)(F)C(F)(F)C(F)(F)C(F)(F)C(F)(F)C(F)(F)F
inactive: [1] | [4] | CD38, CD38 (gene 952) | CD40, CD40 (gene 958) | CD69, CD69 (gene 969)
active: [1] 36.4 µM | [2] 19.3 µM and 14.8 µM | [3] 46.7 µM and 52.8 µM | [4] 14.1 µM | [5] 41 µM and 28.3 µM | [6] 45 µM and 49.6 µM | CD40, CD40 (gene 958) 30 µM

Oc1ccc(/C=C/c2cc(O)cc(O)c2)cc1
active: [1] 20 µM | [2] 2.5 µM
not listed: [7]
inactive: all other assays above

CCCCCCCCCCCC(=O)N(C)CC(=O)O
inactive: [7] | [1] | [2] | [3] | [4] | [5] | [6] | CD38, CD38 (gene 952) | CD40, CD40 (gene 958) | CD69, CD69 (gene 969)
active: [2] 5.24 µM | [3] 5.86 µM

CC(C)C(=O)OCCc1ccccc1
inactive: all assays above

CC=C(C)C=CC=C(C)C
active: [6] 20 µM | CD38, CD38 (gene 952) 13.7 µM | CD40, CD40 (gene 958) 6.97 µM | CD69, CD69 (gene 969) 18.7 µM
inactive: all other assays above

CC(Cl)COP(=O)(OCC(C)Cl)OCC(C)Cl (stereo not given)
active: [5] 1.31 µM
inactive: all other assays above

c1ccc(Nc2cccc3ccccc23)cc1
active: [1] 27.8 µM and 29.1 µM | [2] 2.88 µM and 2.19 µM | [3] 31.2 µM and 16.1 µM | [5] 31.6 µM and 29.9 µM | [6] 32.5 µM and 28.1 µM | CD38, CD38 (gene 952) 30.4 µM and 31.1 µM | CD40, CD40 (gene 958) 28.9 µM and 26.5 µM | CD69, CD69 (gene 969) 30.4 µM and 33.2 µM
inactive: [4]

CC/C=C\C/C=C\C/C=C\CCCCCCCC(=O)OC
active: [1] 30.6 µM | [2] 5.75 µM | [3] 17.5 µM | [4] 12.6 µM | [5] 13.7 µM | [6] 27.3 µM | CD38, CD38 (gene 952) 15.1 µM | CD40, CD40 (gene 958) 14.8 µM | CD69, CD69 (gene 969) 21.6 µM

C=CC(=O)OCCCCCCOC(=O)C=C
active: [7] 8.11 µM | [1] 4.29 µM | [2] 2.13 µM | [3] 5.31 µM | [4] 9.18 µM | [5] 3.96 µM | [6] 5.81 µM | CD38, CD38 (gene 952) 3.8 µM | CD40, CD40 (gene 958) 11 µM | CD69, CD69 (gene 969) 2.98 µM

CCCCCCCCCCCC(C)=O
inactive: [1] | [2] | [3] | [4]
active: [5] 29.2 µM | [6] 30.8 µM | CD38, CD38 (gene 952) 31.6 µM | CD40, CD40 (gene 958) 30 µM | CD69, CD69 (gene 969) 31.1 µM
